# CD40 NFkB inh = CD40 pathway inhibition in BL2 cells; BL2 NF-kB luciferase reporter, CD40L-induced, 4 h; inhibition, % at 10 µM; hit rate 0.94% among 83,000; AID 1053188;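 active = mean inhibition of at least 50% with a set share of replicates also reaching that level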
# A number is an active result; i = inactive; + = active, no number; [ ] = dose if it differs, or a comment. This excerpt belongs to a sample that is enriched for hits.
SMILES,CD40 NFkB inh
N#CC1(NC(=O)COC(=O)c2cc([N+](=O)[O-])ccc2N2CCCC2)CCCCC1,44
C[C@@H]1CN(C)C(=O)c2cccc(NS(C)(=O)=O)c2O[C@@H]1CN(C)C,i
C[C@H](CO)N1C[C@H](C)[C@H](CN(C)Cc2ccc(C(F)(F)F)cc2)OCc2ccccc2-c2ccccc2C1=O,i
C[C@H](CO)N1C[C@H](C)[C@@H](CN(C)Cc2ccc(Oc3ccccc3)cc2)OCc2ccccc2-c2ccccc2C1=O,69.3[25 µM]
CN(C)c1ccc(NC(=O)c2cnsn2)cc1,65
c1ccc(Cn2nnc3c(N4CCCC4)ncnc32)cc1,i
CCS(=O)(=O)N(C)[C@H]1c2cc(C#N)ccc2OC(C)(C)[C@@H]1O,i
COc1ccc(-c2ccccc2[C@@H]2[C@@H](C#N)N(C(=O)C3CCOCC3)[C@H]2CO)cc1,i
CCN(CC(=O)Nc1ccccc1C(F)(F)F)C(=O)Cc1sc(C)nc1-c1ccc(F)cc1,i
CCc1cnc(N2[C@@H](C#N)[C@@H](c3ccc(-c4cccc(F)c4)cc3)[C@@H]2CO)s1,i
CCCC(=O)Nc1nc2ccc(OC)cc2s1,i
C[C@H]1CN([C@@H](C)CO)C(=O)c2ccccc2-c2ccccc2CO[C@@H]1CN(C)Cc1ccc(C(F)(F)F)cc1,i
COc1ccc(-n2c(C)c3c(C)nnc(C)c3c2C)cc1OC,i
Fc1ccccc1CNCCC(Cc1ccccc1)c1ccc2c(c1)OCO2 (configuration not stated),33
COc1ccc2c(c1)CCc1c(C(=O)NCc3ccc(F)cc3)noc1-2,i
O=C1CNC[C@@H]2[C@@H](c3ccc(C#Cc4cccnc4)cc3)[C@@H](CO)N12,i
O=C(c1ccncc1)N1CC[C@@H]2[C@@H](CO)Nc3ccc(-c4ccc(F)cc4)cc3[C@@H]21,+[25 µM]
Cc1onc(-c2ccccc2)c1C(=O)Oc1ccccc1,i
C[C@@H]1CN([C@H](C)CO)C(=O)Cc2cc(NC(=O)Cc3cn(C)c4ccccc34)ccc2O[C@H]1CN(C)Cc1ccc(C(F)(F)F)cc1,72[25 µM]
COCC(=O)N1CC(=O)N2[C@H](C1)[C@H](c1ccc(-c3ccncc3)cc1)[C@@H]2CO,i
C[C@@H]1CN([C@@H](C)CO)C(=O)c2ccccc2-c2ccccc2CO[C@H]1CN(C)Cc1ccccc1C(F)(F)F,65.7[25 µM]
C/C=C/c1ccc([C@H]2[C@@H](CO)N(C(C)=O)C23CN(C(=O)NC2CCCCC2)C3)cc1,i
c1ccc2sc(-c3ccncc3)nc2c1,i
COc1ccc(NC(=O)N(C)C[C@H]2OCc3ccccc3-c3ccccc3C(=O)N([C@@H](C)CO)C[C@H]2C)c(OC)c1,i
C[C@@H]1CN([C@@H](C)CO)C(=O)c2cc(NC(=O)Cc3cn(C)c4ccccc34)ccc2O[C@@H]1CN(C)Cc1ccc2c(c1)OCO2,i
SMILES,CD40 NFkB inh
Cc1nc(-c2ccc(F)cc2)c(CC(=O)N(C)CC(=O)Nc2ccccc2C(F)(F)F)s1,i
C[C@H](CO)N1C[C@H](C)[C@@H](CN(C)C(=O)c2cc(Cl)cc(Cl)c2)OCc2ccccc2-c2ccccc2C1=O,i
O=C(N[C@H]1C=C[C@H](CC(=O)N2CCN(c3ccccc3)CC2)O[C@H]1CO)c1ccccc1,i
N#Cc1cccc(-c2ccc(C3[C@H]4CNC[C@@H]3N4C(=O)Nc3ccc(F)cc3)cc2)c1 (some centres not stated),i
C[C@@H]1CCCCO[C@@H](CN(C)Cc2ccc(C(F)(F)F)cc2)[C@@H](C)CN([C@H](C)CO)C(=O)c2cc(NC(=O)Nc3cccc4ccccc34)ccc2O1,i
COCCn1c(C)cc(C(=O)COC(=O)c2ccc(-n3nc(C)cc3C)cc2)c1C,i
O=C(N/N=C/c1ccc[nH]1)c1ccc(O)cc1,i
N#C[C@@H]1[C@H](c2ccccc2-c2ccccc2F)[C@H](CO)N1C(=O)C1CCOCC1,i
C[C@H](CO)N1C[C@H](C)[C@@H](CN(C)S(=O)(=O)c2ccc(C#N)cc2)OCc2ccccc2-c2ccccc2C1=O,i
COc1ccccc1N1CCN(c2ccc(-c3ccccc3)nn2)CC1,53
C[C@@H](C(=O)N(C)C[C@@H]1OCc2ccccc2-c2ccccc2C(=O)N([C@@H](C)CO)C[C@@H]1C)c1ccccc1,i
C/C(=N/NC(=O)c1ccccn1)c1ccco1,i
CC1CCN(S(=O)(=O)c2ccc3c(c2)C(Cl)(Cl)C(=O)N3)CC1,53
CCCCNC(=O)C1(C)CCN1C(=O)c1ccccc1Br (configuration not stated),i
COc1ccc2c3c(n(C)c2c1)[C@@H](CO)N(Cc1nccs1)CC31CCN(CC2CCCC2)CC1,i
COc1cc(N2C(=O)C=CC2=O)ccc1N1C(=O)C=CC1=O,109
O=C(O)CCSc1nc2ccccc2s1,i
CN(C)C(=O)c1cccc(-c2ccc3c(c2)[C@H]2[C@H](CCN2C(=O)c2cnccn2)[C@H](CO)N3)c1,i
CCS(=O)(=O)N[C@H]1CC[C@H](CC(=O)NCc2ccc(Cl)cc2)O[C@H]1CO,i
CN1CCN(C(CNS(=O)(=O)c2ccc(Br)cc2)c2ccc3c(c2)OCO3)CC1 (configuration not stated),i
Cc1cc(-c2nc3ccccc3o2)c2ccccc2n1,i
C[C@@H]1CCCCO[C@@H](CN(C)C(=O)Nc2ccc(C(F)(F)F)cc2)[C@H](C)CN([C@H](C)CO)C(=O)c2cc(NS(=O)(=O)c3cn(C)cn3)ccc2O1,i
CCOC(=O)N(C)C[C@@H]1OCc2ccccc2-c2c(n(C)c3ccccc23)C(=O)N([C@@H](C)CO)C[C@H]1C,i
O=C(NCc1ccccn1)C1CCCN(S(=O)(=O)c2ccccc2)C1 (configuration not stated),26
O=C(COC(=O)c1cc([N+](=O)[O-])ccc1N1CCOCC1)Nc1cc(F)ccc1F,i
SMILES,CD40 NFkB inh
Cn1cnnc1SCc1ccc(-c2ccc(Br)cc2)o1,80
CC(C)Cc1ccc(CN2CCCC(NC(=O)CCN3CCCCC3=O)C2)cc1 (configuration not stated),i
COc1ccc(-c2cc(-c3ccccc3)c(-c3ccccc3)nn2)cc1,i
O=C(C[C@@H]1C[C@H]2c3cc(NC(=O)Nc4ccccc4F)ccc3O[C@H]2[C@@H](CO)O1)NCc1ccc2c(c1)OCO2,i
C[C@@H]1CCCCO[C@@H](CN(C)Cc2ccc(C(F)(F)F)cc2)[C@H](C)CN([C@@H](C)CO)C(=O)c2cc(NC(=O)Nc3cccc4ccccc34)ccc2O1,i
N#C[C@@H]1[C@H](c2ccc(C3=CCCCC3)cc2)[C@@H](CO)N1C(=O)Cc1ccncc1,i
CC(=O)N1[C@@H]2c3ccc(C4=CCCC4)c(=O)n3C[C@H]1[C@H](CO)[C@H]2C(=O)NC1CCC1,i
COc1ccc(C2CC2/C(C)=N/OC(=O)c2cccs2)cc1 (configuration not stated),i
COc1ccc(OCCOC(=O)c2cccs2)cc1,i
COc1ccc(S(=O)(=O)Nc2ccc3c(c2)C(=O)N([C@H](C)CO)C[C@H](C)[C@@H](CN(C)Cc2ccc(C(F)(F)F)cc2)OCCCC[C@@H](C)O3)cc1,53[25 µM]
O=c1[nH]c(CSc2ccccn2)nc2ccccc12,i
CC(=NNC(=S)N1CCC1)c1ccccn1,97
